The source made the active and inactive calls.
How the values were obtained:
[1] = tested on: Plasmodium falciparum Sir2 (PF13_0152, Sir2A); experiment: pfSir2 binders on small-molecule microarrays, primary screen, biochemical, small-molecule microarray, 635 nm fluorescence (AID 1098); conditions: small-molecule microarray binding, fluorescence 635 nm; higher = more signal;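 also: score merges spot fluorescence intensity with its signal-to-noise ratio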
[2] = small-molecule microarray binders of probe aDKK1, primary screen, biochemical, biotinylated probe, 635/667 nm fluorescence (AID 1099); conditions: higher = more signal;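 also: score merges 667nm spot fluorescence with signal to noise across triplicate slides; reference of the scale not given here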
[3] = small-molecule microarray binders of probe aCHRDL2, primary screen, biochemical, biotinylated probe, 635/667 nm fluorescence (AID 1100); conditions: higher = more signal
[4] = splicing luciferase reporter signal modulators, primary screen, spliceosome inhibition project, cell-based, HEK293, splice +/- reporter (AID 1101); conditions: luminescence, 24 h, higher = more signal, called active from +8 up or from −8 down;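 also: HEK293 cells carrying a splicing-competent luciferase reporter gene; test concentration not given here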
[5] = molecular target: Fibroblast growth factor 10 (Homo sapiens) (UniProt O15520); experiment: FGF10 binders on small-molecule microarrays, primary screen, biochemical, small-molecule microarray, 635 nm fluorescence (AID 1102); conditions: FGF10 binding, fluorescence 635 nm, higher = more signal
[6] = tested on: glycogen synthase kinase-3 (GSK3A per assay name; protocol says GSK3B); experiment: GSK3 binders on small-molecule microarrays, primary screen, biochemical, small-molecule microarray, 635 nm fluorescence, GSK3A (AID 1103); conditions: small-molecule microarray binding, fluorescence 635 nm; higher = more signal; also: the record names both GSK3A and GSK3B
[7] = molecular target: Epidermal growth factor receptor (Homo sapiens) (UniProt P00533); experiment: EGFR binders on small-molecule microarrays, primary screen, biochemical, small-molecule microarray, 635 nm fluorescence (AID 1104); conditions: EGFR binding, higher = more signal;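 also: score merges 667 nm emission intensity with spot signal to noise over triplicate slides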
[8] = molecular target: Follistatin-related protein 3 (Homo sapiens) (UniProt O95633); experiment: FSTL3 binders on small-molecule microarrays, primary screen, biochemical, small-molecule microarray, 635 nm fluorescence (AID 1105); conditions: FSTL3 binding, higher = more signal;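 also: score merges emission near 667 nm and signal to noise per printed spot across three slides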
[9] = molecular target: Dickkopf-related protein 1 (Homo sapiens) (UniProt O94907); experiment: DKK1 binders on small-molecule microarrays, primary screen, biochemical, small-molecule microarray, 635 nm fluorescence scan (AID 1106); conditions: DKK1 binding, higher = more signal;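 also: score merges emission near 667 nm with signal to noise over three replicate slides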
[10] = tested on: Inhibin beta A chain (activin A); experiment: INHBA (activin A) binders on microarrays, primary screen, biochemical, small-molecule microarray, 635 nm fluorescence scan (AID 1107); conditions: small-molecule microarray binding, higher = more signal;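 also: mouse activin A protein probed at 4.33 µg/mL on printed slides; score merges bound-protein fluorescence near 667 nm with spot signal-to-noise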

Chain of Fibroblast growth factor 10 (Homo sapiens) (O15520 whole entry, looked up): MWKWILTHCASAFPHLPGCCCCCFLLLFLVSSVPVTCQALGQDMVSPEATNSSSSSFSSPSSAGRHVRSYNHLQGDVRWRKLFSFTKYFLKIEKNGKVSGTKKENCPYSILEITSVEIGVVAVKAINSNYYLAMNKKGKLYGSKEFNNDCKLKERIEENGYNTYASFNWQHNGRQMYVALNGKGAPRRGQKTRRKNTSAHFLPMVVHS
Chain of Follistatin-related protein 3 (Homo sapiens) (O95633 whole entry, looked up): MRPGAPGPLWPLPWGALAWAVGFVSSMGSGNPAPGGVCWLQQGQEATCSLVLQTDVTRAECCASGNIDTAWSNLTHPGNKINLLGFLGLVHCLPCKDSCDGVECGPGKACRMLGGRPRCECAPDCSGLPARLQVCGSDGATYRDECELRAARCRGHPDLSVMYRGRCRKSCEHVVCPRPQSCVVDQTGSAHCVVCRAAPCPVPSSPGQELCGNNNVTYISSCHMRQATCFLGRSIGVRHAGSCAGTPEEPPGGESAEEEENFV
Chain of Epidermal growth factor receptor (Homo sapiens) (P00533 whole entry, looked up): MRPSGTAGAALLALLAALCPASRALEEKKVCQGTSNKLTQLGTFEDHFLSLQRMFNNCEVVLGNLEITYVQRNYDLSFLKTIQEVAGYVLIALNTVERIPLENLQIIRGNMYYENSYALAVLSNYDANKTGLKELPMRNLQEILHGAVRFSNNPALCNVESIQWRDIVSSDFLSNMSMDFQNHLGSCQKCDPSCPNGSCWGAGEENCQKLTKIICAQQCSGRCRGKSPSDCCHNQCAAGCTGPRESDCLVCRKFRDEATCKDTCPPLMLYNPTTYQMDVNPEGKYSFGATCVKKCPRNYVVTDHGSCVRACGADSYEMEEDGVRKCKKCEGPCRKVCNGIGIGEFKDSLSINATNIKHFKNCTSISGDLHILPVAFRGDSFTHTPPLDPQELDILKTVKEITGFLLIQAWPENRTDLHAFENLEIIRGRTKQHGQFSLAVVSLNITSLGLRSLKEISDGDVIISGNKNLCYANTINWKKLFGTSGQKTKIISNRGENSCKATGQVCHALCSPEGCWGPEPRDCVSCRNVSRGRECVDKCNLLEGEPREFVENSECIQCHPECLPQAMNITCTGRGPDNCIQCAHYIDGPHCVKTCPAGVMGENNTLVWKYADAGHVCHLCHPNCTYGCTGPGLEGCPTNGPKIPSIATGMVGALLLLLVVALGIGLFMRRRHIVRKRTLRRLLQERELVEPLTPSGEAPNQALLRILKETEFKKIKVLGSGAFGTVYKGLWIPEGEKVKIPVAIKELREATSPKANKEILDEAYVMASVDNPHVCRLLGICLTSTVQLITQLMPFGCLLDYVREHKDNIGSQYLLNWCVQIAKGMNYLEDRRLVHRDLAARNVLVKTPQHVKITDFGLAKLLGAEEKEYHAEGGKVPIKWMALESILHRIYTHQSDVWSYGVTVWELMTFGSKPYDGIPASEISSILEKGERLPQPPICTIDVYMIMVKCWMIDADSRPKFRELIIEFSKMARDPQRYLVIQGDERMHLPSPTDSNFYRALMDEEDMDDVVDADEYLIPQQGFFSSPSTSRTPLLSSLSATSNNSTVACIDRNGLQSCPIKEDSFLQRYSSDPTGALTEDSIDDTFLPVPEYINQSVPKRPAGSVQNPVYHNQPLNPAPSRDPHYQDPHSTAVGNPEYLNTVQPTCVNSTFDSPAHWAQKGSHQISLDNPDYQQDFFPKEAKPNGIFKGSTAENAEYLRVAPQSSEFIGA
Chain of Dickkopf-related protein 1 (Homo sapiens) (O94907 whole entry, looked up): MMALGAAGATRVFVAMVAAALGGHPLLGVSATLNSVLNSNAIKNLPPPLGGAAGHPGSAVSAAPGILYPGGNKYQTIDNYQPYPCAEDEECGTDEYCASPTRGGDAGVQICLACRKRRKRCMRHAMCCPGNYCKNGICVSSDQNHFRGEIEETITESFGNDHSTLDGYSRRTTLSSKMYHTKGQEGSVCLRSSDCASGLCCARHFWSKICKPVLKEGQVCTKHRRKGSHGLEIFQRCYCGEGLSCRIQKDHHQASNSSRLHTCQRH

Row | SMILES | composite z-score [1] | composite z-score [2] | composite z-score [3] | z-score [4] | composite z-score [5] | composite z-score [6] | composite z-score [7] | composite z-score [8] | composite z-score [9] | composite z-score [10]
1 | COc1ccc(CCNC(=O)[C@@H]2c3ccccc3C(=O)N(C(C)C)[C@H]2c2ccc(CO)cc2)cc1 | 0.37 | 0.316 | 0.684 | 0.109 (inactive) | -1.05 | -0.848 | -0.736 | -0.715 | -0.995 | -0.158
2 | O=C1C2C=CC(C(O)c3ccccn3)N(Nc3ccc([N+](=O)[O-])cc3)C2C(=O)N1c1ccccc1 (stereo not given) | 1.42 | 1.01 | 0.891 | 0.981 (inactive) | 0.37 | 0.377 | 0.0711 | 0.55 | -0.189 | 0.522
3 | COC(=O)C1(CC(C)C)C=C2C(=C(C)C(=O)C2C)CN1 (stereo not given) | -0.211 | 1.34 | 1.14 | 1.68 (inactive) | 0.069 | -0.279 | -0.155 | 0.641 | -0.15 | 1.43
4 | C[C@@]1([C@@H](NS(=O)(=O)c2cccc3cccnc23)c2ccc(-c3ccccc3)cc2)C[C@H]1C1CCCCC1 | 0.15 | 0.778 | 1.19 | -1.19 (inactive) | -0.0983 | -0.472 | 0.0823 | 0.49 | -0.473 | 0.638
5 | COC(=O)[C@@]1(Cc2ccc(F)cc2)[C@H]2c3cc(C(=O)N4CCCC4)n(CCSCCO)c3C[C@H]2CN1C(=O)c1ccccc1 | 1.33 | 1.02 | 1.22 | -2.25 (inactive) | 0.26 | -0.273 | -0.707 | -0.803 | -0.957 | 1.06
6 | COC(=O)c1c2oc(c1C(=O)OC)C(=O)N[C@H](Cc1ccccc1)Cn1cc(nn1)C1(CCCCC1)NC(=O)N[C@H](CO)CC2 | 0.569 | -0.177 | -0.279 | -0.168 (inactive) | 0.495 | -0.528 | -0.857 | -0.409 | -0.2 | 0.116
7 | CCCCCCc1nc(-c2ccc(OC)nc2)c(C)c2c1[Si](C(C)C)(C(C)C)OC2 | -0.299 | -0.202 | -0.358 | -2 (inactive) | -0.168 | -0.264 | 0.218 | 0.565 | 1.03 | 0.444
8 | C=C(CCCC)/C(=C/C[C@@H](OC(C)=O)c1cccc(OCCO)c1)c1cc(C(=O)OC)ccc1OC | 1.31 | -0.113 | 0.0282 | -0.509 (inactive) | -0.004 | -0.657 | -0.347 | 0.212 | -0.08 | 0.863
9 | COC(=O)[C@@]1(Cc2ccc(F)cc2)[C@H]2c3cc(C(=O)N4CCCC4)n(Cc4ccc(OC(F)(F)F)cc4)c3C[C@H]2CN1C(=O)c1ccccc1 | 0.776 | 0.142 | 0.548 | 1.08 (inactive) | -0.135 | -0.141 | -0.564 | -1.03 | -0.559 | 0.602
10 | CC[C@@H]1C=C(C(=O)O)[C@H](c2cccc(Cl)c2)N1S(=O)(=O)c1ccc(C)cc1 | 0.514 | 0.472 | 0.692 | 0.608 (inactive) | 0.0519 | 0.46 | -0.527 | -0.614 | -0.785 | 0.414
11 | CCOC(=O)C[C@H]1[C@H](OC(=O)c2cc3ccccc3oc2=O)[C@@H](NC(=O)Cc2ccc(OC)cc2)c2cc(OCCCO)ccc2N1C(=O)Cc1ccc(OC)cc1 | 0.776 | -0.249 | -0.43 | -1.28 (inactive) | 0.703 | 0.382 | 0.455 | 0.789 | 0.328 | 0.156
12 | COCCOC(=O)N1C(=O)[C@@]2(c3cc(C#CCC(C(=O)OC)C(=O)OC)ccc31)[C@H](C(N)=O)[C@H]1C(=O)O[C@H](c3ccccc3)[C@H](c3ccccc3)N1[C@@H]2c1ccccc1OCCO | 0.997 | -0.202 | -0.129 | -1.32 (inactive) | 1.37 | 1.31 | 0.958 | 1.09 | 0.47 | 0.486
13 | O=C1O[C@H](c2ccccc2)[C@H](c2ccccc2)N2[C@H]1[C@@H](C(=O)Nc1nc3ccccc3s1)[C@]1(C(=O)Nc3ccccc31)[C@H]2c1ccccc1OCCO | 1.42 | 0.0289 | 0.505 | -0.539 (inactive) | 0.475 | 0.901 | -0.115 | 0.399 | -0.086 | 0.121
14 | CO[C@H]1O[C@H](CO)[C@@H](OC(=O)CCc2ccccc2)[C@@H]2OC(=O)[C@@H](Cc3ccc4ccccc4c3)C/C=C/C[C@H](Cc3ccc4ccccc4c3)C(=O)O[C@@H]12 | 1.08 | -0.653 | 0.46 | -0.779 (inactive) | -0.361 | -0.346 | -0.691 | 0.0223 | -1.19 | 0.499
15 | COCCCNC(=O)[C@@]1(Cc2ccccc2I)c2ccccc2C(=O)N(Cc2ccccc2OC)[C@H]1c1ccc(CO)cc1 | -0.347 | -0.302 | 0.941 | 0.932 (inactive) | -0.0058 | -0.116 | -0.824 | -0.557 | -1.51 | -1.43
16 | COC(=O)Cn1c(C(=O)N(C)C)cc2c1C[C@H]1CN(C(=O)c3ccccc3)[C@@](Cc3ccccc3)(C(=O)OC)[C@@H]21 | 0.272 | 0.605 | 0.686 | -0.332 (inactive) | -0.482 | -1.25 | 0.183 | -0.326 | -0.578 | 0.865
17 | C[C@]1(C(=O)NC2CC2)c2ccccc2C(=O)N(Cc2cc(F)cc(C(F)(F)F)c2)[C@H]1c1ccc(CO)cc1 | 0.938 | -0.554 | 0.87 | -0.224 (inactive) | -0.698 | -1.08 | -1.16 | -0.801 | -1.46 | -0.672
18 | COCCCNC(=O)[C@]1(Cc2ccccc2CN=[N+]=[N-])N=C(c2ccc(OCCCO)cc2)O[C@@H]1c1ccccc1N=[N+]=[N-] | 0.427 | 1.36 | 1.38 | -0.486 (inactive) | 0.575 | 0.672 | 0.003 | 0.205 | 0.0122 | 1.4
19 | COc1ccc(CCNC(=O)[C@@]2(c3ccc([N+](=O)[O-])cc3)CC(=O)N(C3CCCCC3)[C@@H]2c2ccc(CO)cc2I)cc1 | 0.401 | -0.0644 | -0.0582 | 0.845 (inactive) | 0.823 | 0.56 | 0.19 | 0.241 | 0.608 | 0.44
20 | CC[C@@H](O[Si](C#C[Si](C(C)C)(C(C)C)C(C)C)(C(C)C)C(C)C)c1cn(Cc2cccc(Cl)c2)nn1 | 0.433 | -0.0597 | -0.3 | 0.453 (inactive) | 0.418 | 0.791 | 0.293 | 0.775 | 0.388 | 0.232
21 | COc1ccc(C(O)C2C=CC3C(=O)N(C)C(=O)C3N2Nc2ccccc2)cc1 (stereo not given) | 0.454 | -0.0205 | 0.87 | -0.52 (inactive) | 0.663 | 0.925 | 0.468 | 0.441 | 0.312 | 0.979
22 | COc1cc2c(cc1OC)CN(C(=O)[C@@H]1[C@H]3C(=O)O[C@H](c4ccccc4)[C@H](c4ccccc4)N3[C@H](c3ccc(O)cc3)[C@@]13C(=O)Nc1ccc(C#CC4=CCCCC4)cc13)CC2 | 1.39 | 0.716 | 0.586 | -0.101 (inactive) | 0.975 | 1.28 | 0.452 | 1.03 | 0.453 | 0.475
23 | O=C1N(Cc2ccccc2)c2ccccc2C[C@@]12N=C(c1ccc(OCCCO)cc1)O[C@H]2c1ccccc1 | -0.0351 | 0.184 | 0.923 | -0.521 (inactive) | 0.457 | 0.977 | 0.282 | 0.319 | -0.648 | 0.295
24 | C=CC[C@]12N=C(c3ccc(OCCCO)cc3)O[C@H]1c1ccccc1N(CCC)C2=O | 1.18 | 0.43 | 0.693 | -0.391 (inactive) | 1.11 | 1.25 | 0.37 | 1.11 | 0.277 | 1.3
25 | O=C1O[C@H](c2ccccc2)[C@H](c2ccccc2)N2[C@H]1[C@@H](C(=O)N1CCCCCCC1)[C@]1(C(=O)Nc3ccc(C#CCCO)cc31)[C@H]2c1ccc(O)cc1 | 2.11 | 2.97 | 1.72 | -0.547 (inactive) | 1.67 | 1.47 | 1.99 | 1.74 | 2.7 | 1.96
